Mito fusion act = mitochondrial division inhibition or fusion activation; actives 0.23% (n = 320,000); Potency, µM (highest dose often 46.1 µM), hits mostly activators; S. cerevisiae fusion-defective mutant growth rescue, CellTiterGlo 48 h; note: nearly all actives have a fitted effect of over 45% in size
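Yeast fusion mutant, YPEG (non-fermentable carbon), compound, 48 h at 37C non-permissive; CellTiterGlo added, 10 min RT, luminescence read. Rescued growth = division inhibition.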
PLK1 PBD block = PLK1 (human) polo-box domain binding inhibition; P53350; Plk1 PBD binding of FITC phosphopeptide, fluorescence polarization; Potency, µM, most hits filed as inhibitors; actives 2.8% (n = 360,000); note: series mostly up to about 57 µM; nearly all actives have a fitted effect of over 65% in size
GLS inh = inhibitors of human glutaminase (GLS) | Potency, µM (top dose mostly 45.5 µM), usual class: inhibitors | O94925 | GLS enzymatic activity, qHTS titration | actives 0.21% (n = 410,000)
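Glutamate formation by hKGA was monitored fluorometrically using coupled glutamate oxidase, HRP and Amplex Red. Substrate was added as 1 mM L-glutamine solution; incubation was 30 min at RT after an initial read.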
KAT2A inh = GCN5L2 (KAT2A) acetyltransferase inhibition; Q92830; GCN5L2 HAT assay, ThioGlo1 CoA-SH fluorescence; AID 504327; Potency, µM (top dose mostly 58.9 µM), hits mostly inhibitors; actives 0.21% (n = 390,000)
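Compounds, pin-transferred from DMSO stocks, meet 20nM GCN5L2 for 15 min before the reaction begins with H3(1-25) peptide (75uM) and acetyl-CoA (70uM). Thiol-reactive ThioGlo1 reports CoA release over 20 min at room temperature.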
PKM2 act = increases activity of human pyruvate kinase M2. AID 1631. actives 0.34% (n = 260,000). Potency, µM (doses to about 57.5 µM), usual class: activators. P14618. purified PKM2, Kinase-Glo ATP luminescence, activation; response scale: 0% is enzyme alone, no compound; note: nearly all actives have a fitted effect of over 55% in size
Target sequence (P14618 whole entry, looked up): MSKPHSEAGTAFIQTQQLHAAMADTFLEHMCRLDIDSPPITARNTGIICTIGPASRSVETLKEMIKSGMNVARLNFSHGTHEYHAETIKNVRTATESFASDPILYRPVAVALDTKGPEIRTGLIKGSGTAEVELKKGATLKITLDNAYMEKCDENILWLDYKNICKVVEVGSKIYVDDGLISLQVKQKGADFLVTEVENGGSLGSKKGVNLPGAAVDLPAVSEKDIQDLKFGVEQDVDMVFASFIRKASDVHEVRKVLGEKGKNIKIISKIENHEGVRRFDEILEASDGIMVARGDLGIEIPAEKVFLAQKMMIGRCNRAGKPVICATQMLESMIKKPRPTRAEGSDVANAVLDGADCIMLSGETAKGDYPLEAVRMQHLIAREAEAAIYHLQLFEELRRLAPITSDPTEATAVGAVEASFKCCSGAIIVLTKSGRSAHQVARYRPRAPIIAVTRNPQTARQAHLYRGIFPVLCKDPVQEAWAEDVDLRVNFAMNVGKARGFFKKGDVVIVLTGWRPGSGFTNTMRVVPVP
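Kinase-Glo luminescence reports ATP generated from ADP (0.1 mM) and PEP (0.5 mM) by purified hPK-M2 after 1 h at room temperature, pH 7.2 imidazole buffer; intermediate enzyme activity allows detecting inhibitors and activators.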
VDR inhibitor = vitamin D3 receptor (human) inhibition; P11473; VDR-SRC2-3 peptide fluorescence polarization, 2 h; Potency, µM, usual class: inhibitors; actives 0.93% (n = 400,000); AID 504847
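After 23 nl compound addition and a short centrifugation, plates sat for 2 hours at ambient temperature; polarization of fluorescence then indicated loss of VDR binding to peptide SRC2-3.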
A number is an active result; . = inactive; ? = inconclusive; / = no result shown; [ ] = remark or other dose. Compounds with a hit are over-represented: about 3.4% of the library has one in this group of screens. Calls come from the whole dose curve; as a rule, active = well fitted curve in the direction sought with a large enough effect; inconclusive = small, poorly fitted or top-dose-only effect, or another doubt; inactive = no such curve, though single readings can be large; an effect the other way counts as inactive or inconclusive.

SMILES	Mito fusion act	PLK1 PBD block	GLS inh	KAT2A inh	PKM2 act	VDR inhibitor
CCOc1ccc(C(=O)Nc2ccccc2C(=O)O)cc1	.	27µM	.	.	.	?
CCCc1nc2sc3c(c2c(=O)[nH]1)CCCC3	.	27µM	?	.	.	79µM
N#CC1=C(N)C(C#N)(C#N)C(c2cccnc2)C2CCCC=C12 (stereo unspecified)	.	/	/	.	.	/
COc1ccc(NC(=O)CN(C)C(=O)c2cc3c(s2)CCCCC3)cc1	.	.	.	.	.	.
CC(=O)Nc1ccc(NC(=S)NC(=O)/C=C/c2ccc(Cl)cc2)cc1	.	?	.	.	.	.
CN(C)c1ccc(C=C(C#N)C(=O)c2ccccc2)cc1Br	/	0.84µM	.	/	/	/
CC(C)(C)NC(=O)CSc1nccn1Cc1ccccc1	.	.	.	3.5µM	.	.
COc1ccc(-n2c(SCC(=O)C(C)(C)C)nc3c(sc(=S)n3-c3ccccc3)c2=O)c(OC)c1	.	3.8µM	.	.	/	32µM
CCOC(=O)c1c(NC(=O)c2cc(-c3cccc(OC)c3)on2)sc2c1CCCC2	/	/	.	.	/	79µM
O=C(CSc1nnc(CNC(=O)c2ccco2)o1)Nc1ccccc1F	.	21µM	.	.	/	.
Cc1cc(C(=O)CCl)c(C)n1CCc1ccc(Cl)cc1	.	?	.	.	.	18µM
COc1cccc(OCc2cc(C3Nc4ccccc4C(=O)N3c3ccccc3)ccc2OC)c1 (stereo unspecified)	/	/	/	/	/	.
Cc1cccc(CNc2ncnc3ccc(-c4ccc(C(=O)N(C)C)cc4)cc23)c1	/	/	/	.	/	.
Cc1cccc(C(=O)NNc2ncnc3c2cnn3-c2ccc(C)c(Cl)c2)c1	/	/	.	.	/	.
COc1cccc(CC(=O)Nc2ccc(S(=O)(=O)Nc3nc(C)cc(C)n3)cc2)c1	.	13µM	?	.	.	?
CCC[C@H]1CN(Cc2ccccc2)C(=O)[C@@H]1CC(=O)NC	/	.	.	/	/	/
CC(C)(C)OC(=O)N1O[C@H]2C[C@@H]1[C@@H]1[C@@H]2N=NN1C12CC3CC(CC(C3)C1)C2	/	.	.	.	/	.
COC(=O)[C@@H](NC(=O)O[C@H]1C(=O)c2cc(OC)ccc2O[C@@H]1c1ccc(OC)c(Br)c1)C(C)C	/	/	/	/	/	.
CC(=O)c1cccc(NS(=O)(=O)c2cc(-c3onc(C)c3C)ccc2C)c1	/	/	.	.	/	.
Cc1ccc(S(=O)(=O)NCC(=O)Nc2cccc([N+](=O)[O-])c2)cc1	.	.	.	.	.	.
COC[C@H]1O[C@@H](c2c(OC)cc(OC)cc2OC)[C@H](OC)[C@@H](OC)[C@@H]1OC	/	/	/	/	/	.
CO/N=C/c1c(C(=O)OC)nn(-c2ccccc2)c1Cl	.	3.77µM	?	.	.	?
O=C(NCc1ccc(Cl)cc1)c1csc(-c2cccnc2)n1	.	30µM	.	.	.	.
COc1ccccc1CNC(=O)C(C)Sc1ccc(C)cc1 (stereo unspecified)	.	21µM	.	.	.	.
O=C(CCN1C(=O)/C(=C\C=C\c2ccccc2)SC1=S)Nc1cccc(C(=O)O)c1	.	27µM	.	.	.	.
SMILES	Mito fusion act	PLK1 PBD block	GLS inh	KAT2A inh	PKM2 act	VDR inhibitor
N#CC(=C(\N)Sc1ccccc1N)/C(C#N)=C(/N)Sc1ccccc1N	18µM	/	/	.	/	/
CC(C)Oc1ccccc1-c1nc(SCC(=O)c2ccc(F)cc2)n[nH]1	/	/	.	.	/	.
O=C(O)c1cccc(Nc2ccc3nonc3c2[N+](=O)[O-])c1	.	.	.	.	.	.
Cc1ccc(-c2cc(C(=O)NCc3cccnc3)no2)cc1	.	.	.	.	.	.
Cc1c(Cl)cccc1NC(=O)c1cnc2sc(N3CCOCC3)nn2c1=O	/	/	.	.	/	.
Nc1ccc2oc(-c3cc(Br)ccc3Cl)nc2c1	.	30µM	.	.	.	.
COc1ccc(CCNc2ncnc3c2c(-c2ccccc2)cn3-c2cccc(Cl)c2)cc1OC	/	/	.	.	/	.
N#CCCN(C(=O)CSc1nc2nc(-c3cccs3)cc(C(F)(F)F)c2c(=O)[nH]1)c1ccccc1	.	.	?	.	.	.
COc1ccc(-c2cn3cc(C)ccc3n2)cc1F	.	9.5µM	.	.	.	?
Cc1cc(C(=O)N/N=C/c2ccc(O)c(O)c2O)c(C)n1-c1ccccc1	.	6.7µM	15.8µM	?	28.2µM	.
CCSc1n[nH]c2nc3c(c(=O)n12)C1(CCCCC1)Cc1ccccc1-3	.	13.4µM	.	.	.	?
Cc1cccc(OCCN2C(=O)C(=O)c3cc(C)ccc32)c1	.	.	.	.	.	71µM
CN(C)c1ccc(N=Cc2nc(-c3ccccc3)oc2O)cc1	.	13µM	.	.	.	.
Cc1cccc2c1N(CCCOc1ccc(C(C)(C)C)cc1)C(=O)C2=O	.	?	.	.	.	40µM
COc1ccc(S(=O)(=O)Nc2ccccc2C(=O)NCc2ccco2)cc1	.	11µM	.	.	.	.
CCC(=O)Nc1cccc(C(=O)/C=C/c2ccccc2)c1	.	.	.	.	.	50.1µM
O=c1c(S(=O)(=O)c2ccccc2)cn(Cc2ccc(F)cc2)c2cc(N3CCCCC3)c(F)cc12	/	/	.	.	/	.
Cc1nc(C(Cl)(Cl)Cl)nc2[nH]ccc(=O)c12	.	27µM	?	.	.	18µM
O=C(COC(=O)C12CC3CC(CC(Br)(C3)C1)C2)NCc1ccco1	/	/	/	/	/	.
Cc1ccc(NC2SC(=O)N(Cc3cccc(C(=O)O)c3)C2=O)cc1 (stereo unspecified)	.	21µM	.	.	.	.
COCc1nc2sc3c(c2c(=O)[nH]1)CCCC3	22µM	.	.	.	.	.
CCN1CCN(CC(O)COCC2COc3ccccc3O2)CC1 (stereo unspecified)	.	.	.	.	.	.
CCOC(=O)C1CCN(CC(C)(C)NS(=O)(=O)c2ccc(C)cc2)CC1	3.5µM	.	.	.	.	.
COc1cccc(CNC(=O)c2ccc3c(c2)c(C)c(C)n3Cc2ccccc2)c1OC	/	/	.	.	/	.
Cn1c2ccccc2c2cnn(CC(=O)Nc3ccccc3F)c(=O)c21	/	/	.	.	/	.
SMILES	Mito fusion act	PLK1 PBD block	GLS inh	KAT2A inh	PKM2 act	VDR inhibitor
CC(=O)NCC(=O)OCC(=O)c1ccc(Cl)cc1	.	.	.	.	.	.
CC1CCCCC1NC(=O)COC(=O)c1c2c(nc3ccccc13)/C(=C/c1ccco1)CC2 (stereo unspecified)	.	11µM	.	?	.	.
COc1cc(NC(=O)Cn2c(=O)ccc3cc(S(=O)(=O)N4CCCC4)ccc32)cc(OC)c1	/	/	.	.	/	.
Cc1ccc(C)c(N2CCN(S(=O)(=O)c3ccc(F)c(C(=O)Nc4ccc(Cl)cc4Cl)c3)CC2)c1	/	/	.	.	/	.
COc1cc(/C=C2\SC(N)=NC2=O)cc(OC)c1	.	13µM	.	.	.[11.5 µM]	?
CCN(CC)CCn1c(-c2ccccc2)nc2c(NCc3ccccc3)nc(C)nc21	/	/	/	/	.	/
COc1ccccc1-n1c(CNC(=O)c2ccco2)nnc1SCC(=O)Nc1cc(C)ccc1C	.	2.99µM	?	.	.	.
CC1=NN(c2ccccc2)C(=O)/C1=C\c1cc(C)n(-c2ccccc2)c1C	.	.	.	.	.	.

Bioassay records from PubChem BioAssay.
